The whole screen tested about 16,000 compounds, of which about 5,100 (32%) were called active. Roughly 25% stayed inconclusive and do not appear here. Some of the results follow. Values without a mark were called inactive. Calls follow the shape of the dose curve; as a rule, active = well fitted curve in the direction sought with a large enough effect; inconclusive = small, poorly fitted or top-dose-only effect, or effect the other way; inactive = no such curve, though single readings can be large or run the other way.
% is scaled to controls: 0 for no effect and ±100 for the full control effect.

For the test, the target named is Cytochrome P450 3A4 (Homo sapiens) (UniProt P08684). The test can be described thus: Cytochrome panel assay with activity outcomes. The conditions noted are these: recombinant CYP, pro-luciferin dealkylation, luminescence, p450-cyp3a4; series mostly up to 57.1 µM.
Cytochrome P450 3A4 (Homo sapiens), sequence (P08684 whole entry, looked up): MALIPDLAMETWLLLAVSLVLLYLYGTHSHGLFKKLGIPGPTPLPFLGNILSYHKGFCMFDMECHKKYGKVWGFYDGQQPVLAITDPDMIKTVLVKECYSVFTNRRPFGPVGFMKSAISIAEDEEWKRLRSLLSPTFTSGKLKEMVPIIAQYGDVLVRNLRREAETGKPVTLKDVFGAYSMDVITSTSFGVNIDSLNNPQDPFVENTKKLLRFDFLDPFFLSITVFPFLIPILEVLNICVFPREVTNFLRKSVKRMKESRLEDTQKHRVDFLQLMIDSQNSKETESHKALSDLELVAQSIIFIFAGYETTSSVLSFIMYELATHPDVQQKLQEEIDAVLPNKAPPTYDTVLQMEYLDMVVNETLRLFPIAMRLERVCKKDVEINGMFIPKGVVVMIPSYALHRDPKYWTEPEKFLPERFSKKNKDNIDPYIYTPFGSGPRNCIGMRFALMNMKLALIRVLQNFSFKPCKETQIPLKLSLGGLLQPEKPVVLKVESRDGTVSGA
Turning to `CO[C@H]1COC(=O)[C@H]2CCCN2C(=O)[C@@H](C)COC(=O)C/C=C\[C@@H]1C`, the activity, negative = inhibition was -39.8% [at 11.4 µM].

The AC50 is the concentration at which the activity in the assay is half-maximal. Consider `O=C(c1ccncc1)N1CCC2(CC1)CCN(C(c1ccccc1)c1ccccc1)CC2`, for which the AC50 entry is “inactive”.

In the case of `O=C(c1ccncc1)N1CCC2(CC1)CCN(c1ccccc1)CC2`, the AC50 result is “inactive”.

As to `C[C@@H](C(=O)NCc1ccc(S(C)(=O)=O)cc1)[C@H]1C[C@]1(C)[C@H](NC(=O)OCc1ccccc1)c1ccccc1`, the AC50 is 3.16 µM (active).

In the case of `Nc1c(S(=O)(=O)c2ccccc2)c2nc3ccccc3nc2n1Cc1ccco1`, the half-maximal activity concentration (AC50) is 3.98 µM (active).

As to `O=C(C/C=N/OCc1ccc(Cl)cc1Cl)c1ccc(Cl)cc1`, the AC50 was 25.1 µM (active).

As for `O=C(O)NCC1CCCCC1` (tested in a mixture with another compound), the activity, negative = inhibition is -26.5% [at 11.4 µM].

For the compound `Cc1ccn2c(NC(=O)c3ccccc3)c(-c3cccs3)nc2c1`, the half-maximal activity concentration (AC50) is 7.94 µM (active).

Regarding `COc1ccc(-n2c(=O)c(-c3cccs3)nc3cnc(Oc4ccccc4)nc32)cc1`, the AC50 result was “inactive”.

As for `COC(=O)c1sccc1NC(=O)CSc1ccccc1NS(=O)(=O)c1ccc(Cl)cc1`, the AC50 is 3.55 µM (active).

In the case of `CCN1CCN(c2nc3ccccc3nc2C(C#N)C(=O)OC2CCCCC2)CC1` (stereo unspecified), the half-maximal activity concentration (AC50) was 10 µM (active).

As for `Cc1ccc(Cn2cccc(NC(=O)NC3CCCCC3)c2=O)cc1`, the AC50 is 12.6 µM (active).

For `C=CCOc1ccc(CNC(C)(C)CO)cc1OCC`, the AC50 result was “inactive”.

On to `Clc1ccc(-c2nnc(-c3cccc4ccccc34)o2)cc1Cl`, for which the activity, negative = inhibition is -4.35% [at 11.4 µM].

For `CC(=O)n1nc(-c2ccco2)nc1N`, the AC50 result is “inactive”.

As for `CN(C)CCN1C(=O)C(O)=C(C(=O)c2cc3ccccc3o2)C1c1cccc(Br)c1` (stereo unspecified), the activity, negative = inhibition is 27.7% [at 2.29 µM].

With `CCOC(=O)c1[nH]c2cc(OC)c(OC)cc2c1NC(=O)c1ccc2c(c1)OCO2`, the concentration at half-maximal activity (AC50) was 7.94 µM (active).

For the compound `Cc1ccccc1NC(=O)Cn1cnc2c1c(=O)n(C)c(=O)n2C`, the AC50 entry was “inactive”.

As for `COc1ccc(-n2c(CNC(=O)c3ccc(S(=O)(=O)N4CCCC4)cc3)n[nH]c2=S)cc1`, the half-maximal activity concentration (AC50) is 12.6 µM (active).

For `Cc1nc(NC(=O)c2ccccc2)sc1-c1csc(Nc2ccc(Cl)cc2Cl)n1`, the AC50 is 11.2 µM (active).

For `CC1=C(C#N)C(NC(=O)C2CCCCC2)(C(F)(F)F)C(=O)N1` (stereo unspecified), the AC50 result was “inactive”.

For `CS(=O)(=O)Nc1cccc(-c2ccc3ncnc(N4CCNCC4)c3c2)c1`, the AC50 was 15.8 µM (active).

Consider `CC(=O)Nc1c2c3c(cccc3n(C)c1=O)C(=O)c1ccccc1-2`, for which the half-maximal activity concentration (AC50) was 17.8 µM (active).

In the case of `CC(=O)Nc1ccc(S(=O)(=O)N2CCC(N(C)CCC(C)C)CC2)cc1`, the AC50 entry was “inactive”.

As to `CCCc1cc2c(n1CCc1ccc(Cl)cc1)C(C)C1CN(C(=O)c3ccccc3)C(C)(C(=O)OC)C21` (stereo unspecified), the AC50 is 5.01 µM (active).

Regarding `COc1cc(S(C)=O)ccc1-c1nc2ncccc2[nH]1` (stereo unspecified), the AC50 result is “inactive”.

With `Cc1nn(C(C)C(=O)Nc2sc3c(c2C#N)CCCC3)c(C)c1[N+](=O)[O-]` (stereo unspecified), the AC50 was 15.8 µM (active).

In the case of `CCCCn1c(SCc2c(C)noc2C)nc2cc(S(N)(=O)=O)ccc21`, the half-maximal activity concentration (AC50) is 0.708 µM (active).

For `COCC(=O)N1CCC2(CCCN(c3ncccn3)C2)CC1`, the AC50 result was “inactive”.

Regarding `O=C(NCCCn1ccnc1)c1ccc(Br)c(S(=O)(=O)N2CCOCC2)c1`, the half-maximal activity concentration (AC50) was 2 µM (active).

On to `CN(C)CN1C(=O)S/C(=C2/C(=O)N(CN(C)C)c3ccccc32)C1=O`, for which the activity, negative = inhibition is 4.92% [at 11.4 µM].

Consider `COc1ccccc1N1CCN(C(=O)C(NS(=O)(=O)c2cccs2)c2ccccc2)CC1` (stereo unspecified), for which the AC50 is 2 µM (active).

Take `Cc1ccccc1OCCNC(=S)Nc1ccccc1`: the concentration at half-maximal activity (AC50) is 12.6 µM (active).

Regarding `Cc1ccc(C2/C(=C(/O)c3ccc(Cl)cc3)C(=O)C(=O)N2CC2CCCO2)o1` (stereo unspecified), the AC50 entry was “inactive”.

Take `CC(=O)OC[C@H]1O[C@@H](O/N=C\[C@@H](C)[C@H](OCc2ccccc2)C(C)C)[C@H](OC(C)=O)[C@@H](OC(C)=O)[C@H]1OC(C)=O`: the activity, negative = inhibition was -74.7% [at 11.4 µM].

As for `CC12CC[C@@H]3c4ccc(OP(=O)(O)O)cc4CCC3C1CCC2=O` (stereo partly specified), the activity, negative = inhibition is 5.91% [at 11.4 µM].

Consider `Cn1nc(-c2ccc(N3CCOCC3)c(NS(=O)(=O)c3ccc(Cl)cc3)c2)c2ccccc2c1=O`, for which the concentration at half-maximal activity (AC50) is 1.41 µM (active).

With `CCc1nnc(NC(=O)CSc2ncnc3c2cnn3-c2ccc(OC)cc2)s1`, the AC50 entry is “inactive”.

As for `c1ccc2oc(C3=NCCN3)cc2c1`, the AC50 result was “inactive”.

Consider `CC(=O)c1ccc(S(=O)(=O)NC(=O)NC2CCCCC2)cc1`, for which the activity, negative = inhibition is -6.04% [at 25.6 µM].

As for `Cc1nc(S(=O)(=O)NC2CCCCC2)c(C#N)c(C)c1Cl`, the half-maximal activity concentration (AC50) was 7.94 µM (active).

For `COCC(=O)Oc1c(S(=O)(=O)c2ccc(C)cc2)c(C)nn1-c1ccccc1`, the AC50 entry is “inactive”.

On to `Cc1cc(C)cc(N(C(=O)C2CCCC2)C2C=CS(=O)(=O)C2)c1` (stereo unspecified), for which the activity, negative = inhibition was -15.4% [at 2.29 µM].

Take `CC(C(=O)Nc1ccccc1Sc1ccccc1)N(c1ccccc1)S(C)(=O)=O` (stereo unspecified): the concentration at half-maximal activity (AC50) was 5.01 µM (active).

For the compound `CCOc1cc(C)c(S(=O)(=O)Nc2ccc3cn[nH]c3c2)cc1C`, the AC50 was 0.316 µM (active).

Consider `CC(C)NC(=O)N1CC2(CCN(C(=O)c3cc(C(F)(F)F)cc(C(F)(F)F)c3)CC2)C1`, for which the AC50 entry was “inactive”.

Regarding `O=C1Nc2ccc(F)cc2C12Nc1ccccc1-c1nnc(SCc3ccccc3F)nc1O2` (stereo unspecified), the AC50 is 15.8 µM (active).

Consider `N[C@@H](Cc1c[nH]c2ccc([N+](=O)[O-])cc12)C(=O)O`, for which the activity, negative = inhibition was -8.71% [at 11.4 µM].

Take `Cc1ccccc1CS(=O)(=O)CCC(=O)NCCCN1CCN(c2ccccc2F)CC1`: the AC50 was 11.2 µM (active).

As for `C=CCn1c(SCc2ccc3c(c2)OCO3)nc2scc(-c3ccco3)c2c1=O`, the concentration at half-maximal activity (AC50) was 2.82 µM (active).

For `COc1cccc(-c2cncnc2NCc2cccc(C)c2)c1`, the AC50 is 0.398 µM (active).

Turning to `CCNc1ncc2nc(-c3ccc(Cl)cc3)c(=O)n(C3CC3)c2n1`, the AC50 entry is “inactive”.

Turning to `COc1ccc(-n2c(N)c(C(=O)NCc3ccco3)sc2=S)cc1`, the AC50 is 25.1 µM (active).

Turning to `COC(=O)[C@@]1(Cc2ccccc2)[C@H]2c3cc(C(=O)N4CCCC4)n(Cc4ccccn4)c3C[C@H]2CN1C(=O)c1ccccc1`, the AC50 is 2 µM (active).

Turning to `Cc1cnc(CNc2nc(-c3cccnc3)nc3ccccc23)cn1`, the half-maximal activity concentration (AC50) was 3.98 µM (active).

With `COc1ncc2nc(-c3ccc(F)cc3)c(=O)n(C)c2n1`, the AC50 is 20 µM (active).

Regarding `CCN1CCc2nc(NC(=O)c3ccc4c(c3)OCCO4)sc2C1`, the half-maximal activity concentration (AC50) was 14.1 µM (active).

As for `CCOc1ccc(-c2cc(CCCC(=O)NCCc3ccc(OC)c(OC)c3OC)no2)cc1`, the AC50 is 7.08 µM (active).

`Cc1ccccc1S(=O)(=O)Oc1ccccc1C(=O)Oc1ccccc1`: the activity, negative = inhibition was -12.1% [at 2.29 µM].

On to `CCOC(=O)n1ccn(C)c1=S`, for which the AC50 result is “inactive”.

As to `Cc1nn(-c2ccc(F)cc2)c(Cl)c1/C=C(\CCC(=O)O)c1nc2ccccc2s1`, the AC50 result is “inactive”.

`Cc1cccc(C)c1-n1c(SCC(=O)NCc2ccco2)nc2ccccc2c1=O`: the AC50 was 3.98 µM (active).

`CN(Cc1ccco1)c1ncnc2ccc(-c3ccccc3C(F)(F)F)cc12`: the concentration at half-maximal activity (AC50) is 15.8 µM (active).

Turning to `Nc1nc(-c2ccccc2)cc(-c2ccccc2O)n1`, the AC50 result was “inactive”.

Consider `COc1ccc(C2=CSC(/N=C/c3ccc(F)cc3)=NN2)cc1`, for which the activity, negative = inhibition is 0.425% [at 2.29 µM].

Regarding `Cc1cc(O)c(C(C)C)cc1C1(c2cc(C(C)C)c(O)cc2C)OC(=O)c2ccccc21`, the AC50 was 1.58 µM (active).

For `CCCOc1ccc(Cn2c(C)nc([N+](=O)[O-])c2SCC(O)COC)cc1[N+](=O)[O-]` (stereo unspecified), the AC50 was 14.1 µM (active).

Take `CCc1c2c(nc3cccc(C(C)C)c13)-c1cccc(=O)n1C2`: the AC50 is 15.8 µM (active).

Take `Nc1ccccc1CCCC(=O)O`: the activity, negative = inhibition was 0.683% [at 11.4 µM].

Consider `Cc1ccc2c(C)nc(Nc3nc(CSc4nc5ccccc5[nH]4)cc(=O)[nH]3)nc2c1`, for which the AC50 was 2.82 µM (active).

Regarding `C[C@@H](C(=O)NCc1nc2ccccc2[nH]1)[C@@H]1C[C@@]1(C)[C@@H](NC(=O)OCc1ccccc1)c1ccccc1`, the AC50 is 1 µM (active).

In the case of `O=C(O)CP(=O)(O)O`, the AC50 result was “inactive”.

Take `COc1ccc(C(=O)/C=C2/c3ccccc3CC(C)(C)N2C)cc1`: the AC50 was 7.08 µM (active).

Take `O=C(CCc1ccccc1)NNC(=S)NC(=O)c1ccccc1`: the activity, negative = inhibition is 7% [at 2.29 µM].

Take `O=C(NCCCN1CCN(Cc2ccccc2)CC1)C1CCN(S(=O)(=O)N2CCCC2)CC1`: the AC50 entry was “inactive”.

As to `COc1cccc(Cn2nnc3c(=O)[nH]c(C4CCCN(C(=O)c5ccccc5Cl)C4)nc32)c1` (stereo unspecified), the AC50 was 2 µM (active).

Take `COc1cccc(-c2nc(Nc3ccncc3)c3ccccc3n2)c1`: the AC50 is 2.51 µM (active).

For the compound `c1csc(CNc2ccnc(-c3ccc4c(c3)OCO4)n2)c1`, the AC50 was 1 µM (active).

Take `Cc1cccc2c1OCC/C2=N\NC(=O)COc1ccccc1Cl`: the AC50 result was “inactive”.

Regarding `NNC(=O)Cc1cccnc1`, the AC50 was 3.16 µM (active).

As to `COC(=O)c1cc2n(n1)CCN(Cc1ccccc1F)C2=O`, the activity, negative = inhibition is 17.9% [at 2.29 µM].

As for `COc1ccc(C(=O)NCC(c2ccc(F)cc2)N2CCOCC2)cc1S(=O)(=O)N1CCCC1` (stereo unspecified), the AC50 entry is “inactive”.

Turning to `O=C(C[N+]1(c2ccccc2)CCOCC1)c1ccccc1`, the activity, negative = inhibition is -14.4% [at 11.4 µM].

In the case of `COc1cccc(C(=O)Nc2nc3c(s2)CN(C)CC3)c1`, the AC50 entry is “inactive”.

Take `O=C(O)CCN1C(=S)CSC1=S`: the activity, negative = inhibition was -22% [at 11.4 µM].

Regarding `COC(=O)[C@H](C)[C@@H]1C[C@@]1(C)[C@@H](NC(=O)OCc1ccccc1)c1ccccc1`, the half-maximal activity concentration (AC50) was 10 µM (active).

Take `CCOc1ccc(C(C)=O)cc1N1C(=O)C2C3C=CC(O3)C2C1=O` (stereo unspecified): the activity, negative = inhibition was -20.8% [at 11.4 µM].

As for `Cc1ccc(NC(=O)CCC(=O)NNS(=O)(=O)c2ccccc2)c(C)c1`, the activity, negative = inhibition is 21.8% [at 2.29 µM].

With `O=C(NCC1CCCO1)C(c1cccnc1)N(C(=O)Cc1cccs1)c1cccnc1` (stereo unspecified), the activity, negative = inhibition is -17.2% [at 2.29 µM].

Take `c1cncc(CNc2ncn[nH]2)c1`: the activity, negative = inhibition is -14.4% [at 11.4 µM].

Regarding `CN1Cc2c(C(=O)OC(C)(C)C)ncn2-c2ccsc2C1=O`, the AC50 entry was “inactive”.

Values taken from PubChem BioAssay AID1851 (National Center for Advancing Translational Sciences (NCATS), 2009).
